Laboratory results: PubChem BioAssay AID434973 (Sanford-Burnham Center for Chemical Genomics, 2010)
The whole screen tested about 330,000 compounds, of which about 4,900 (1.5%) were called active. The full list was thinned out, with actives kept by preference. A number with no mark means an inactive call.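 Rule for the calls: active = inhibition above about 50% at the single test dose (limit read from the data); inactive = the rest.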

target: Sentrin-specific protease 7 (Homo sapiens) (UniProt Q9BQF6); assay: blockers of human SENP7 peptidase activity – biochemical, luminescence, uHTS, primary screen (AID 434973); settings: recombinant SENP7, Z-RLRGG-aminoluciferin luminescence, 40 min; at 5 µM; hits give high values;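 note: plate controls were DMSO with enzyme for no effect and no enzyme buffer wells for full effect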

Compound	inhibition
O=C(c1cnn(-c2ccc(Cl)cc2)c1)c1ccccc1O	93.1% (active)
COc1cc(C#Cc2ccc3cc(CCCO)oc(=O)c3c2)cc(OC)c1	79.7% (active)
O=C(NNc1ccccc1Cl)C(O)(c1cccc(C(F)(F)F)c1)c1cccc(C(F)(F)F)c1	1.97%
CCOc1ccc(-n2c(SCC(N)=O)nnc2-c2ccco2)cc1	6.82%
O=C(Nc1ccc(C(=O)O)c(O)c1)c1ccccc1	85.1% (active)
Cc1cccc(C)c1NC(=O)CNC(=O)c1ccc2c(c1)OCCO2	-14.1%
O=C1/C(=C/c2cccs2)CCc2ccccc21	97.7% (active)
COC(=O)[C@]1(Cc2ccccc2)N[C@H](CN(C)S(=O)(=O)c2ccc(F)cc2)[C@@H]2C(=O)N(Cc3ccccc3)C(=O)[C@@H]21	1.87%
CC1CCN(C(=O)c2ccc(CSc3ccc(Cl)cc3)cc2)CC1	-2.26%
Cc1cccc(NC(=O)c2ccc3ccccc3n2)n1	78.7% (active)
O=C1/C(=C/c2coc3ccc(O)cc3c2=O)SC(=S)N1c1ccccc1	-27.4%
CC(C)(C)SCCNC(=O)c1cccc([N+](=O)[O-])c1	0.866%
CCOc1ccc(S(=O)(=O)Nc2nc3cc(OC)ccc3s2)cc1	6.2%
Cc1ccccc1C(=O)N1CCN(c2ccc(NC(=O)c3cccs3)cc2)CC1	-2.29%
Cc1cccc(C(=O)OCC(=O)Nc2ccc(F)cc2)c1	-5.6%
O=C(Nc1ccc(Cl)cn1)c1cnn2cccnc12	27.2%
Cc1ccc2sc(NNC(=O)c3ccc4c(c3)OCCO4)nc2c1C	2.93%
Cc1nc(Cl)cc(N/N=C/c2ccccc2)n1	4.74%
COC(=O)c1ccc(-n2cnc3ccccc32)nc1	-0.937%
CN(C)C(=O)c1ccc(NC(=O)COC(=O)c2cc3c(s2)CCCCC3)cc1	-2.04%
COc1ccc(CC(=O)OC(C)C(=O)Nc2ccc(S(N)(=O)=O)cc2)cc1 (stereo not given)	0.778%
C/C(=N\Nc1ncc(Cl)cc1Cl)c1cccs1	47.2%
CC1Cc2ccccc2N1C1=CC(=O)CC(C)(C)C1 (stereo not given)	-3.44%
COc1ccc(C2CC(=O)C=C(NCC3CCCO3)C2)cc1 (stereo not given)	5.59%
COC(=O)c1cc(NC(=O)CN2CCN(C(C)=O)CC2)cc(C(=O)OC)c1	11.3%

Compound	inhibition
CCN(CC)S(=O)(=O)c1ccc(N(C)Cc2ccc(C(F)(F)F)cc2)nc1	-1.06%
CSc1ccc(C#N)cc1NC(=O)c1ccc(Cl)cc1	0.394%
O=C(CCNC(=O)C1CCN(S(=O)(=O)c2ccccc2)CC1)NC1CC1	-2.25%
CCOc1ccc(C(O)Cc2nc3ccccc3n2C)cc1 (stereo not given)	3.12%
CC(C)CN(Cc1c(O)ccc2c(=O)c(-c3ccccc3)coc12)CC(C)C	11.8%
CC(=O)Nc1ccc(/C=N/NC(=O)c2cccs2)cc1	67.7% (active)
O=C1CN(C(=O)COC(=O)/C=C/c2ccc(F)cc2)c2ccccc2N1	-6.02%
Cc1[nH]n(-c2ccc([N+](=O)[O-])cc2)c(=O)c1C=NCCN1CCN(C(=O)c2ccccc2F)CC1	82.4% (active)
NC(=O)CSc1nnc(NC(=O)c2ccc3ccccc3c2)s1	-4.32%
CCN1C(=O)c2cccc3c(N)ccc1c23	95.9% (active)
Cc1ccc2nc(/C(C#N)=C\c3ccc(OC(=O)c4cccs4)cc3)[nH]c2c1	-1.03%
O=C(Cc1ccc(S(=O)(=O)N2CCOCC2)s1)N1CCN(c2ccc(C(F)(F)F)cc2[N+](=O)[O-])CC1	-8%
CCOc1cc(NC(=O)CCl)c(OCC)cc1NC(C)=O	5.15%
CN(Cc1c(F)cccc1Cl)C(=O)CNC(=O)c1ccc2c(c1)OCO2	-9.22%
O=c1c2ccccc2ncn1/N=C/c1ccccc1	88.5% (active)
O=C(/C=C/c1ccc2c(c1)OCO2)NCc1cn2cc(Cl)ccc2n1	0.536%
Cc1ccsc1C(=O)N/N=C/c1ccc([N+](=O)[O-])cc1	80.9% (active)
O=C1COc2ccc(C(=O)COC(=O)CCOc3ccccc3)cc2N1	7.4%
Cc1ccc(S(=O)(=O)NCC(=O)N(CC(=O)NC(C)(C)C)Cc2cccs2)cc1	0.604%
COc1cc(SC)ccc1C(=O)Nc1nc(C)cs1	101% (active)
COC(=O)[C@H](CC(C)C)NC(=O)N1CCCCC1C (stereo not given in full)	1.79%
C/C(=N\Nc1nncc2ccccc12)c1ccc(Cl)c([N+](=O)[O-])c1	5.32%
CC(=O)C1C(c2ccc(Cl)cc2)c2c(n[nH]c2C)CC1(C)O (stereo not given)	-1.26%
O=C(CN1C(=O)NC2(CCCCC2)C1=O)N1CCN(C(=O)c2cccs2)CC1	-1.61%
COc1ccc2cc(C(=O)C3CCCN(C(=O)c4sc(C)nc4C)C3)ccc2c1 (stereo not given)	-3.44%
